# Assay outcomes from PubChem.
# Compounds with a hit are over-represented: about 6.2% of the library has one in this group of screens.
# HT1080NT lethal: qHTS for induction of synthetic lethality in tumor cells producing 2HG: qHTS for the HT-1080-NT fibrosarcoma cell line; HT-1080-NT fibrosarcoma viability, CellTiter-Glo ATP luminescence, 48 h; Potency, µM (series often up to 46.1 µM), most hits filed as cytotoxic; 1.6% of 360,000 active;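 also: NT is the 2HG producing partner of a matched IDH1 knockdown line; nearly all actives have a fitted effect of over 55% in size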
#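 Read-out is CellTiter-Glo luminescence after 10 minutes at room temperature, following 48 hours' compound treatment of HT-1080-NT cells (750 cells/well, RPMI, 5% FBS, 37 degrees C).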
# KB-V1 MDR tox: qHTS assay for MDR1-selective chemotherapeutics: Primary screen using the drug-selected MDR subline cells KB-V1. KB-V1 MDR cells viability, CellTiter-Glo, 72 h. Potency, µM (titrated, usually from 46.1 µM), usual class: cytotoxic. 3.4% of 400,000 active. AID 1347076, 2019; also: nearly all actives have a fitted effect of over 60% in size
#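 Cytotoxicity via CellTiter-Glo luminescence after 72 h compound exposure at 37 degrees C. Cells: drug-selected KB-V1 line, DMEM phenol-red free plus 10% FBS. Compounds tested at multiple concentrations; normalized data fitted to concentration-effect curves.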
# ATXN2 expr inh: Primary qHTS for Inhibitors of ATXN expression; HEK-293 ATXN2-luciferase reporter, luminescence, 24 h; Potency, µM (top dose mostly 57 µM), usual class: inhibitors; 0.72% of 360,000 active; also: nearly all actives have a fitted effect of over 55% in size
#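 ATXN2-luciferase reporter cells (luciferase flanked by upstream and downstream ATXN2 gene portions) were treated 24 h at 37 °C with compounds at up to 57 uM. SteadyGlo luminescence gave expression; GF-AFC fluorescence gave viability.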
# HT1080 IDH1KD tx: qHTS for induction of synthetic lethality in tumor cells producing 2HG: qHTS for the HT-1080-IDH1KD cell line | Potency, µM (highest dose often 46.1 µM), actives largely listed as cytotoxic | 2% of 360,000 active | AID 686971, 2013 | HT-1080 IDH1 knockdown viability, ATP luminescence, 48 h
#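 HT-1080-IDH1KD cells (IDH1 knocked down), 750/well in RPMI with 5% FBS, treated with compound 48 h at 37 degrees C. Viability by CellTiter-Glo luminescence, normalised to DMSO and no-cell wells; concentration-response curves classed.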
# KB-3-1 cytotox: qHTS assay for MDR1-selective chemotherapeutics: Primary screen using the parental adenocarcinoma cell KB-3-1; KB-3-1 viability, CellTiter-Glo ATP luminescence, 72 h; Potency, µM (series often up to 46.1 µM), actives largely listed as cytotoxic; 1.4% of 400,000 active; AID 1347075, 2019; also: nearly all actives have a fitted effect of over 60% in size
#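 Cytotoxicity measured as CellTiter-Glo luminescence after 72 h at 37 C. Compound titrations were pinned onto drug-naive KB-3-1 parental adenocarcinoma cells grown in DMEM with 10% FBS, and normalized data fitted to concentration-response curves.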
# S2 tox: Viability Counterscreen for Primary qHTS for Inhibitors of ATXN expression. 0.49% of 400,000 active. Potency, µM (doses to about 56.7 µM), most hits filed as cytotoxic. S2 cells (HEK-293 line with an ATXN2-luciferase reporter) viability, CellTiter-Fluor protease fluorescence, 24 h; also: nearly all actives have a fitted effect of over 40% in size
# Hits are given with their value; – = inactive; ? = inconclusive; · = no result shown; ! = a repeat was not active. Calls follow the shape of the dose curve; as a rule, active = well fitted curve in the direction sought with a large enough effect; inconclusive = small, poorly fitted or top-dose-only effect, or another doubt; inactive = no such curve, though single readings can be large; an effect the other way counts as inactive or inconclusive.
SMILES,HT1080NT lethal,KB-V1 MDR tox,ATXN2 expr inh,HT1080 IDH1KD tx,KB-3-1 cytotox,S2 tox
COc1ccc(C(=O)Oc2c(C)occc2=O)cc1OC,–,?,–,–,–,–
CCn1c(/C=C/N(C(C)=O)c2ccccc2)[n+](CC)c2ccc(Cl)cc21,–,–,–,–,–,?
COC(CNC(=O)C1CCCN1C(=O)OCc1ccccc1)OC (stereo not drawn),–,–,–,–,–,–
COc1ccccc1CNC(=O)c1cc2sccc2n1Cc1ccc(Cl)cc1,·,–,–,·,–,–
Cc1ccc(C)c2c(C)ccnc12,·,–,·,·,–,·
CCN(Cc1ccncc1)Cc1ccc2c(c1)CN(C(=O)c1ccccc1-n1cccn1)CCO2,·,·,·,·,·,–
Cc1cc(-c2cccnc2)c(C#N)c(SCc2cccc(F)c2)n1,–,11.6µM,–,?,–,–
O=C(N/N=C/c1ccc([N+](=O)[O-])o1)c1ccc(O)cc1,5.8µM,?,11µM!,6.5µM,?,?
COc1ccc(NS(=O)(=O)c2ccc(Br)s2)cc1OC,–,21µM,–,–,–,–
Cc1ccc(-c2nc3ccc(Cl)cn3c2Cc2cccc(F)c2)cc1,?,–,–,?,–,?
N#C/C(=C/c1cn(Cc2ccc(F)cc2)c2ccccc12)C(=O)Nc1cccc(Cl)c1,·,?,–,·,–,?
C=CCc1ccc(OCC(O)CN2CCN(c3ccccc3OC)CC2)c(OC)c1 (stereo not drawn),–,–,–,–,–,–
COc1ccc(OCCn2cc(C=O)c3ccccc32)cc1,–,–,–,–,–,–
CCOC(=O)Cn1c(=O)n(-c2cccc(Cl)c2)c2nc(-c3ccccc3Cl)nc(C(N)=O)c21,·,–,–,·,–,–
CN(C)CCN=Cc1c(O)n(Cc2ccccc2)c(=O)c2ccccc12,–,?,–,–,–,·
O=C(Nc1ccccc1)c1ccccc1Oc1ccc(C(F)(F)F)cc1[N+](=O)[O-],–,?,–,–,?,–
CC(=O)c1cccc(NC(=O)c2cc(C)nc3c2c(C)nn3-c2cccc(Cl)c2C)c1,·,–,–,·,–,–
Cc1cc(S(=O)(=O)Nc2ccc(N(C)C)cc2)c(C)s1,–,16µM,–,–,–,–
Cn1c(SCC(=O)NC(C)(C)C)nnc1-c1ccc(C(C)(C)C)cc1,–,20.6µM,–,–,–,–
CCn1c2ccccc2c2cc(Nc3cc(C)nc4ncnn34)ccc21,0.58µM,?,?,1µM,0.23µM,?
O=C(CSc1nc2ccccc2nc1N1CCOCC1)N1CCN(c2ccccc2)CC1,–,–,–,–,?,?
Cn1c(=O)[nH]c(=O)c2c1nc(Br)n2Cc1cccc(Br)c1,6.51µM,?,–,4.61µM,?,–
CCCCN(C(=O)CCn1c(=O)oc2ccccc21)c1ccccc1,–,–,–,–,–,?
CC1CCCN(c2nc3c(c(=O)n(C)c(=O)n3C)n2CCSc2nc3ccccc3o2)C1 (stereo not drawn),–,2.6µM,–,–,–,–
CCCCc1c(-c2ccc(OC)cc2)ncn1CCc1ccccc1OC,16.4µM,14.6µM,?,16.4µM,?,·
SMILES,HT1080NT lethal,KB-V1 MDR tox,ATXN2 expr inh,HT1080 IDH1KD tx,KB-3-1 cytotox,S2 tox
COc1ccc(-c2ccc3[nH]c4c(c3c2)CCN2C(=O)[C@@H]([C@H](C)O)[C@@H](N(C)C(=O)Nc3ccc(F)cc3)C[C@@H]42)cc1,?,16µM,?,?,–,?
CC1CC2(C)Oc3ccccc3CC2C(C)C1CNCCCN(C)C (stereo not drawn),5.8µM,18µM,14µM,6.5µM,15µM,?
Cc1cc(C)n(-c2nc(NCCC(C)C)c3c4c(sc3n2)COC(C)(C)C4)n1,–,2.31µM,–,–,–,?
CCC1CN(CCNC(=O)c2cccnc2OC)Cc2cc(OC)ccc2O1 (stereo not drawn),·,·,·,·,·,–
CCC(C)(C)NC(=O)C(c1ccc(C)o1)N(C(=O)c1csnn1)c1cccc(F)c1 (stereo not drawn),–,16µM,–,–,–,–
CC(C)c1ccc(/C=N/NC(=O)CN(c2cccc(Cl)c2Cl)S(C)(=O)=O)cc1,18µM,?,?,21µM,?,?
Cc1cc(NC(=O)C(C)SCC(=O)Nc2ccc(SC(F)F)cc2)no1 (stereo not drawn),–,–,–,–,–,–
O=C1NC(c2ccc(Cl)cc2)Nc2ccccc21 (stereo not drawn),–,–,–,–,–,–
CC1CCc2c(sc(NC(=O)c3cc4nc(-c5ccc(Cl)cc5)cc(C(F)(F)F)n4n3)c2C#N)C1 (stereo not drawn),·,–,–,·,–,–
CC1=C(C(=O)Nc2ccc(Cl)cc2)C(C(C)C)n2nc(SCc3cccc(C)c3)nc2N1 (stereo not drawn),·,?,–,·,–,–
CC(C)c1ccc2c(c1)CCC1C(C)(CN)CCCC21C (stereo not drawn),?,?,35µM,21µM,21µM,·
COc1ccc(NC2=C(c3ccc(OC)cc3)C(=O)c3ccccc32)cc1,–,5.17µM,–,–,–,–
COc1ccc(CN2CCOc3c(O)cc(-c4cc(C)c5ccc(F)cc5n4)cc3C2)c(O)c1,·,·,·,·,·,–
Cc1cc(=O)oc2cc(NC(=O)C(C)Oc3cccc(Cl)c3)ccc12 (stereo not drawn),26µM,–,–,?,–,?
Cc1ccc(CN2CCN(/N=C/c3ccc(C(=O)O)cc3)CC2)c(C)c1,–,–,–,–,–,–
COc1cccc(Nc2nc(C(N)Cc3ccc(Cl)cc3)cs2)n1 (stereo not drawn),23µM,–,25µM,16µM,–,32µM
O=C(/C=C/c1ccccc1)NC(=S)NNC(=O)c1cnccn1,–,?,14µM,?,?,?
COc1ccc(/C=C/C(=O)c2ccc([N+](=O)[O-])o2)cc1OC,?,?,8.9µM,?,?,?
COc1ccc(/C=N/Nc2nonc2N)cc1,–,20.6µM,–,–,?,–
CC1(C)Cc2ccccc2-c2nnc(SCC(=O)Nc3nc4ccccc4s3)n21,–,3.3µM,–,–,?,–
COc1cccc(CN2C(=O)CN(C3CCCCC3)C(=O)C2c2ccc(OC)c(OC)c2)c1 (stereo not drawn),·,–,–,·,–,–
CCCN(CCC)C(=O)CSc1nnc2cc(C)c3ccccc3n12,·,–,–,·,–,–
CC1(C)CC(=O)c2c(C(F)(F)F)nn(-c3ccc(C(N)=O)c(NC4CCC(O)CC4)c3)c2C1 (stereo not drawn),·,·,0.0968µM,·,·,·
